# According to PubChem BioAssay AID1508619 (National Center for Advancing Translational Sciences (NCATS), 2020):
# Records with an inconclusive call do not appear. Unmarked numbers belong to inactive results. Calls of active or inactive are those of the source. Calls come from the whole dose curve; as a rule, active = well fitted inhibition curve with a large enough effect; inconclusive = small, poorly fitted or top-dose-only effect; inactive = no such curve, though single readings can be large or run the other way.
# Test: Counterscreen qHTS for Identification of Calcium Integrin Binding Protein 1 (CIB1) Competitor
# Details: series mostly up to 114 µM; activity, negative = inhibition: at the top concentration
# Description: Assay Provider: Ulhas P. Naik, PhD
# Sidney Kimmel Medical College
# Thomas Jefferson University, Philadelphia, PA
# Primary function of platelets is to maintain hemostasis. At the site of vascular injury, platelets adhere to adhesive proteins such as collagen and von Willebrand factor. Adherent platelets are activated and generate soluble platelet agonists such as thrombin, ADP and thromboxane A2. Following exposure of circulating platelets to these agonists, results in platelet shape change, granule secretion and activation of platelet integrin alphaIIb-beta3. Ligand binding to activated integrin alphaIIb-beta3 triggers outside-in signaling, leading to platelet aggregation, stabilization of platelet plug, and clot retraction. Upon atherosclerotic plaque rupture also causes platelet plug formation, which underlies a number of cardiovascular diseases such as myocardial infraction and stroke. A number of anti-platelet drugs such as aspirin, clopidogrel, prasugrel, vorapaxar, and eptifibatide are currently available to prevent the thrombotic complications. However, these anti-platelet agents have several limitations including inherent variability in individual responses, developing resistance, and serious bleeding side effects. For these reasons they are not suitable for long-term protection. Based on the experiences with current anti-platelet drugs, it appears that the most useful therapeutic approach is to intersect the secondary responses such as integrin outside-in signaling or recruitment of platelets by TxA2 and secreted ADP. Compounds, which can largely preserve the primary hemostatic function of platelets but inhibit secondary response will be most desired therapeutic agents for treatment of cardiovascular disease.
# CIB1 is a calcium integrin binding protein, which specifically interact with the alphaIIb subunit of integrin alphaIIb-beta3. Binding of CIB1 to alphaIIb regulates the outside-in signaling in platelets, which is needed for thrombus stabilization and thrombus growth. […] Therefore, we propose that discovery of a small molecule that can prevent the association of CIB1 and alphaIIb-beta3 will be a potential anti-platelet agent that can block the thrombus formation without undue effect on hemostasis.
# To develop fluorescence polarization (FP) assay using fluorescently labeled alphaIIb peptide and CIB1 protein. Using FP assay characterize the binding affinity, competitive inhibition, and acceptable Z factor (0.5 to1) in order to perform the HTS to identify small molecule compound that can prevent CIB1 binding to platelet integrin alphaIIb-beta3. Active compounds were re-acquired and validated using confirmatory and counterscreens (using 100 nM scrambled peptide).
# [1] Naik MU, Nigam A, Manrai P, et al. CIB1 deficiency results in impaired thrombosis: the potential role of CIB1 in outside-in signaling through integrin alpha IIb beta 3. J Thromb Haemost. 2009;7(11):1906-1914. doi:10.1111/j.1538-7836.2009.03581.
# SEQUENCE No. (1, 2, 3, etc.); […] (e.g., Cells, Incubation, Reagent, etc.); VALUE and DESCRIPTION.
# 1; Reagent; 3 uL; Protein or buffer (4/3x)
# 2; Compound; 46 nL; Control inhibitor / compound library
# 3; Time; 15 min; Room temperature incubation
# 4; Reagent; 1 uL; Fluorescent labeled peptide (4x)
# 5; Time; 1000 rpm; Centrifuge
# 6; Time; 15 min; Room temperature incubation
# 7; Detection; Ex 480/ Em 540; ViewLux Fluorescence Read
# NOTES (numbers refer to sequence above)
# 1; Protein Mixture: C1B1-GST (final concentrations of 1 uM). Buffer composition: 5 mM HEPES pH 7.4, 125 mM NaCl, 5 mM CaCl2, 0.01% Tween20.
# 2; Control Inhibitor: unlabeled peptide (final concentration range 17.4 nM to 572 uM). Compound Library final concentration range 18.3 nM to 114 uM.
# 3; Room temperature incubation.
# 4; Fluorescent Labeled Peptide: FITC-alphaIIb (final concentration of 100 nM). Sequence of Scrambled peptide: Acetyl-[…]-FITC (purity is 95.37%).
# 6; Room temperature incubation.
# […]
# % is set by controls: 0 for no effect and ±100 for the full control effect; potency is the fitted concentration of half-maximal effect.
SMILES,"activity, negative = inhibition [%]",Potency
O=C(O)c1ccc(-c2ccc3ncnc(NCc4nccs4)c3c2)o1,-15.8,
Cc1cnc(-c2ccccc2C(C)C)nc1NCc1ccc(-c2ccc(F)nc2)cc1,,44.7 µM (active)
COc1ccc2nc(S(=O)Cc3ncc(C)c(OC)c3C)[nH]c2c1 (stereo not given),-29,
O=C1c2c(O)ccc(O)c2C(=O)c2c(NCCNCCO)ccc(NCCNCCO)c21,,20 µM (active)
COc1ccccc1Nc1cc2ccccc2c(=O)[nH]1,,35.5 µM (active)
CCN(CC)C(=S)SSC(=S)N(CC)CC,,inactive
Cc1c(C)n(Cc2ccc(-c3ccccc3C(=O)O)cc2)c2ccc(C(=O)N[C@@H](C)c3ccc([N+](=O)[O-])cc3)cc12,6.01,
COc1ccc(CC(=O)Nc2ccc(S(=O)(=O)Nc3cc(C)on3)cc2)cc1C,-11.6,
NC[C@@H](O)c1ccc(O)c(O)c1,-1.26,
O=C(NNC(=O)c1nc2ccccc2[nH]1)OCc1ccccc1,-15.8,
Cc1ccc2nc3sc(C(=O)NCc4ccco4)cc3cc2c1,,inactive
Cc1cc2nc3ccc(=[N+](C)C)cc-3sc2cc1N,,44.7 µM (active)
O=C(O)c1ccccc1SC1=NS(=O)(=O)c2ccccc21,7.2,
CN1CCN(c2ccc(-c3cc(O)c4ncccc4c3)cc2)CC1,-1.91,
CC(C)(C)OC(=O)CC(=O)NNC(=O)c1nc2ccccc2[nH]1,-8.05,
COC(=O)c1ccc(O)c2ncc(-c3ccc(C(=O)N4CCNCC4)cc3)cc12,-23.2,
Oc1cccc2cc(C3CC3)cnc12,-16.4,
NC(=O)c1ncn([C@@H]2O[C@H](CO)[C@@H](O)[C@@H]2O)c1O,-9.27,
C/C(=C\c1ccc2c(c1)OCO2)C1Nc2cccc3cccc(c23)N1,,12.6 µM (active)
CC1(C)N=C(Nc2nc3ccccc3o2)NC2=C1C(=O)CCC2,-8.36,

SMILES,"activity, negative = inhibition [%]",Potency
CCOC(=O)c1c(-c2ccc(C)o2)csc1NC(=O)CSc1nnnn1-c1ccccc1,-19.9,
NS(=O)(=O)c1ccc(Nc2nc(-c3ccccc3)cs2)cc1,,44.7 µM (active)
Cn1cc(-c2[nH]c3cc(NC(=O)[C@H](N)C4CCCCC4)cc4c3c2C=NNC4=O)cn1,,79.4 µM (active)
Cc1ccc(OCCn2c(CCNC(=O)c3ccsc3)nc3ccccc32)cc1,125,
CCOc1ccc(CCNC(=O)c2ccc(N3N=C(C)CC3=O)cc2)cc1OCC,-10.4,
Oc1c(Cl)cc(Cl)c(Cl)c1Cc1c(O)c(Cl)cc(Cl)c1Cl,87.1,
O=C(O)c1c(Cl)c(Cl)c(Cl)c(Cl)c1-c1c2cc(I)c(=O)c(I)c-2oc2c(I)c(O)c(I)cc12,272,
NC(=O)C1CCN(c2ncc(Br)s2)CC1,,39.8 µM (active)
Fc1ccc(NC(=S)Nc2nnc(-c3ccncc3)s2)cc1C(F)(F)F,27.3,
C[C@H](Cc1ccc(O)c(O)c1)[C@@H](C)Cc1ccc(O)c(O)c1,,12.6 µM (active)
C=C(CC)C(=O)c1ccc(OCC(=O)O)c(Cl)c1Cl,-29.6,
N#Cc1ccc(NS(=O)(=O)c2ccc(NC(=O)Cc3ccc(F)c(Cl)c3)cc2)cc1,119,
CCOc1ccc2nc3cc(N)ccc3c(N)c2c1,,31.6 µM (active)
O=S(=O)(Nc1nccs1)c1ccc(Nc2nc(-c3ccccc3)cs2)cc1,,50.1 µM (active)
Cc1ccc(S(=O)(=O)Nc2ccc(Br)cc2C(=O)Nc2nc(-c3ccccc3)cs2)cc1,197,
CCc1ccc(NC(=O)C(=O)NNC(=O)c2cccs2)cc1,56.2,
O=[S+]([O-])(NCc1nccs1)c1ccc(Nc2nc(-c3ccccc3)cs2)cc1,,50.1 µM (active)
CCCC(=O)c1cc(O)c(O)cc1O,,31.6 µM (active)
CN1CCC(N(Cc2cccs2)c2ccccc2)CC1,7.51,
O=C(Cc1ccc(Cl)c(Cl)c1)Nc1ccc(S(=O)(=O)Nc2cccc(C(=O)O)c2)cc1,18.5,
